# Measured values from PubChem BioAssay.
# Several values for one entry are separate records, joined by “and”; a condition that tells them apart may be missing. Identical values can stand only once. Activity calls are given as the source filed them. Cut-off read from the data, not from the text of the source, unless noted: active = inhibition above about 80%; inactive = the rest.
# Experiments:
# [1] = growth inhibition, single agents and combos, UWB1.289, cell-based, BGB or cisplatin combos, synergistic combos for chromothripsis tumors (AID 1671456); conditions: UWB1.289 ovarian carcinoma cells, stronger effect = higher value;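 note: cells exposed to compound for four days; 0% = vehicle DMSO and 100% = killing by high DMSO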
# [2] = growth inhibition, single agents and combos, LFS_MB_2R, cell-based, cisplatin combos, synergistic combos for chromothripsis tumors (AID 1671457); conditions: LFS_MB_2R medulloblastoma cells, stronger effect = higher value;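 note: cells exposed to compound for four days before readout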
# [3] = growth inhibition, MDA-MB-436, cell-based, BGB or cisplatin combos, synergistic combos for chromothripsis tumors (AID 1671458; call rule not given here;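 note: cells exposed for 96 hours; 0% = vehicle DMSO and 100% = killing by high DMSO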); conditions: MDA-MB-436 breast carcinoma growth inhibition, drug combinations, stronger effect = higher value
# [4] = UWB1.289_BRCA1 ovarian cancer growth, cell-based, BGB or cisplatin combinations (AID 1671459); conditions: UWB1.289 BRCA1 ovarian carcinoma, drug combinations, stronger effect = higher value
# [5] = drug combination toxicity in non-malignant astrocytes – cell-based, BGB or cisplatin IC20 combos, cytotoxicity control for chromothriptic childhood tumor combination screen (AID 1671460); conditions: Human astrocytes, viability inhibition, drug combinations, at 0.5 µM, stronger effect = higher value;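 note: cells exposed to compounds for 96 hours before viability readout; 0% = vehicle and 100% = killing control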
# [6] = BT084 cell growth, single and combined drugs, ICGC_MB145, cisplatin and BGB IC40 combos (AID 1671461); conditions: BT084 medulloblastoma cells, drug combinations, stronger effect = higher value;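 note: cells exposed to drugs for 96 hours; 0% = vehicle DMSO and 100% = high DMSO full killing control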
# [7] = RCMB18 cell growth, single agent and combined, cisplatin and BGB IC40 combos (AID 1671462); conditions: RCMB18 medulloblastoma cells, stronger effect = higher value;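 note: cells exposed to compound for four days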
# [8] = CRL1545 cell growth, single agent and combined, cisplatin and BGB IC20 combos (AID 1671464); conditions: CRL1545 osteosarcoma cells, stronger effect = higher value;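 note: cells exposed to compound for 96 hours before readout; 0% = vehicle DMSO and 100% = high DMSO killing control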
# F380Y = assay: BK channel mutant inhibitors and activators – cell-based, U2OS BacMam, thallium flux, beta subunits, selectivity assay, profiling panel (AID 1259406;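 active = thallium flux through the channel raised or lowered by more than 3 SD from vehicle-only wells, actives on both sides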;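 note: initial slope of Thallos dye fluorescence rise after thallium is added; log ratio against the mean of 0.3% DMSO vehicle wells on the same plate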); conditions: U2OS BacMam BK variants, at 30 µM
# F380Y/beta1 = assay: as above; conditions: U2OS BacMam BK variants, at 30 µM
# [9] = measured here: inhibition with BGB combination, at 0.05 µM
# [10] = measured here: inhibition with cisplatin combination, at 0.05 µM
# [11] = measured here: combination with cisplatin, at 0.5 µM
# [12] = measured here: combination with cisplatin, at 5 µM
# [13] = measured here: BGB combination, at 0.5 µM
# [14] = measured here: BGB combination, at 5 µM
# [15] = measured here: cisplatin combination, at 0.5 µM
# [16] = measured here: cisplatin combination, at 5 µM
# [17] = BGB combination, concentration series, at 5 µM
# [18] = cisplatin combination, concentration series, at 5 µM
# [19] = measured here: combo with BGB IC20
# [20] = measured here: combo with cisplatin IC20
# [21] = cisplatin combination, at 0.5 µM
# [22] = measured here: BGB IC40 combination 0.05 uM, at 0.05 µM
# [23] = measured here: BGB IC40 combination, at 0.05 µM
# [24] = measured here: with BGB IC20 combination, at 0.5 µM
# [25] = measured here: with cisplatin IC20 combination, at 0.5 µM
structure (smiles),measurement,setting,value
Nc1nc(=S)c2[nH]cnc2[nH]1,inhibition,[1]; at 0.5 µM,63.1% (inactive)
same,inhibition,[1]; [9],-17.4%
same,inhibition,[1]; [10],-1.37%
same,inhibition,[2]; at 0.5 µM,-15.5% (inactive)
same,inhibition,[2]; [11],-18.2%
same,inhibition,[2]; [12],-6.5%
same,inhibition,[3]; at 0.5 µM,15.1% (inactive)
same,inhibition,[3]; [13],4.09%
same,inhibition,[3]; [14],52.8%
same,inhibition,[3]; [15],11.9%
same,inhibition,[3]; [16],66.7%
same,inhibition,[4]; [17],113%
same,inhibition,[4]; at 0.5 µM,63.6% (inactive)
same,inhibition,[4]; [18],110%
same,inhibition,[5],4.77% (inactive)
same,inhibition,[5]; [19],-3.14%
same,inhibition,[5]; [20],8.25%
same,inhibition,[6]; at 0.5 µM,-17.7% (inactive)
same,inhibition,[6]; [21],-11.9%
same,inhibition,"[6]; cisplatin combination, at 5 µM",0.406%
same,inhibition,[6]; [22],0.063%
same,inhibition,"[6]; single agent, at 5 µM",26.6%
same,inhibition,[7]; at 0.5 µM,-16.7% (inactive)
same,inhibition,"[7]; cisplatin combo, at 5 µM",-5.08%
same,inhibition,[7]; [23],-23.1%
same,inhibition,[7]; [11],12.6%
same,inhibition,"[7]; single agent, at 5 µM",-10.3%
same,inhibition,[8]; at 0.5 µM,-1.16% (inactive)
same,inhibition,[8]; [24],-1.16%
same,inhibition,[8]; [25],-1.16%
same,inhibition,"[8]; single agent, at 0.05 µM",-14.2%
same,inhibition,"[8]; single agent, at 5 µM",77.7%
CC(=O)OCC(=O)NCCCOc1cccc(CN2CCCCC2)c1,log fold change Tl+ flux,F380Y,-0.0125 (inactive)
same,log fold change Tl+ flux,F380Y/beta1,-0.015 (inactive)
C[C@H]1COc2c(C3(N)CC3)c(F)cc3c(=O)c(C(=O)O)cn1c23,inhibition,[1]; at 0.5 µM,2.11% (inactive)
same,inhibition,[1]; [9],-7.87%
same,inhibition,[1]; [10],-10.7%
same,inhibition,[2]; at 0.5 µM,-20.7% (inactive)
same,inhibition,[2]; [11],-28.1%
same,inhibition,[2]; [12],-123%
same,inhibition,[3]; at 0.5 µM,-24.5% (inactive)
same,inhibition,[3]; [13],-30.5%
same,inhibition,[3]; [14],-26.3%
same,inhibition,[3]; [15],-33.6%
same,inhibition,[3]; [16],0.273%
same,inhibition,[4]; [17],-9.44%
same,inhibition,[4]; at 0.5 µM,-1.55% (inactive)
same,inhibition,[4]; [18],-1.09%
same,inhibition,[5],5.46% (inactive)
same,inhibition,[5]; [19],4.83%
same,inhibition,[5]; [20],-0.547%
same,inhibition,[6]; at 0.5 µM,-36.3% (inactive)
same,inhibition,[6]; [21],-17.3%
same,inhibition,"[6]; cisplatin combination, at 5 µM",-31.8%
same,inhibition,[6]; [22],22.3%
same,inhibition,"[6]; single agent, at 5 µM",-28.3%
same,inhibition,[7]; at 0.5 µM,-18.8% (inactive)
same,inhibition,"[7]; cisplatin combo, at 5 µM",-20.9%
same,inhibition,[7]; [23],-11.8%
same,inhibition,[7]; [11],-24.3%
same,inhibition,"[7]; single agent, at 5 µM",-38.1%
same,inhibition,[8]; at 0.5 µM,9.56% (inactive)
same,inhibition,[8]; [24],-3.27%
same,inhibition,[8]; [25],14.1%
same,inhibition,"[8]; single agent, at 0.05 µM",-13.5%
same,inhibition,"[8]; single agent, at 5 µM",10.7%
same,log fold change Tl+ flux,F380Y,-0.0868 (inactive)
same,log fold change Tl+ flux,F380Y/beta1,0.0568 (inactive)
Cc1c(O)cccc1C(=O)N[C@@H](CSc1ccccc1)[C@H](O)CN1C[C@H]2CCCC[C@H]2C[C@H]1C(=O)NC(C)(C)C,log fold change Tl+ flux,F380Y,0.0722 (inactive)
same,log fold change Tl+ flux,F380Y/beta1,0.0513 (inactive)
O=c1c(-c2ccc(O)cc2)coc2cc(O)cc(O)c12,inhibition,[1]; at 0.5 µM,-11.2% (inactive) and 6.51% (inactive)
same,inhibition,[1]; [9],-19.6% and -14.9%
same,inhibition,[1]; [10],-41.2% and -9.05%
same,inhibition,[2]; at 0.5 µM,-21.6% (inactive) and -9.3% (inactive)
same,inhibition,[2]; [11],-19.9% and -5.5%
same,inhibition,[2]; [12],2.54% and -37.8%
same,inhibition,[3]; at 0.5 µM,-10.3% (inactive) and -13.9% (inactive)
same,inhibition,[3]; [13],-9.11% and -11.4%
same,inhibition,[3]; [14],-2.8% and 13.3%
same,inhibition,[3]; [15],-11% and -29.3%
same,inhibition,[3]; [16],-8.45% and 5.18%
same,inhibition,[4]; [17],16.4% and 33.4%
same,inhibition,[4]; at 0.5 µM,-10.6% (inactive) and 4.64% (inactive)
same,inhibition,[4]; [18],5.85% and 47.6%
same,inhibition,[5],-1.4% (inactive) and 12.1% (inactive)
same,inhibition,[5]; [19],14% and 8.3%
same,inhibition,[5]; [20],-16.8% and 13.7%
same,inhibition,[6]; at 0.5 µM,-13.6% (inactive) and -23.4% (inactive)
same,inhibition,[6]; [21],-26.2% and 3.79%
same,inhibition,"[6]; cisplatin combination, at 5 µM",1.19% and 21.5%
same,inhibition,[6]; [22],-40.6% and -5.57%
same,inhibition,"[6]; single agent, at 5 µM",-5.08% and 6.68%
same,inhibition,[7]; at 0.5 µM,0.59% (inactive) and -8.25% (inactive)
same,inhibition,"[7]; cisplatin combo, at 5 µM",-43.5% and 11.5%
same,inhibition,[7]; [23],-4.72% and -2.4%
same,inhibition,[7]; [11],13.5% and -9.76%
same,inhibition,"[7]; single agent, at 5 µM",-12.8% and -12.2%
same,inhibition,[8]; at 0.5 µM,-44.2% (inactive) and 5.21% (inactive)
same,inhibition,[8]; [24],-31% and 18.3%
same,inhibition,[8]; [25],-53.3% and -3.63%
same,inhibition,"[8]; single agent, at 0.05 µM",-62.4% and -21.3%
same,inhibition,"[8]; single agent, at 5 µM",-46.3% and 9.19%
